Screening data: PubChem BioAssay, National Center for Advancing Translational Sciences (NCATS)
BAZ2B inh: blocks human BAZ2B; Q9UIF8; 4.4% of 360,000 active; AlphaScreen BAZ2B-H3K14Ac peptide displacement; Potency, µM (series often up to 114 µM), for inactives: at the highest dose activity change, negative = inhibition, usual class: inhibitors; AID 504333; further: on the % scale 0 is the no-effect control and ±100 the full control effect; nearly all actives have a fitted effect of over 60% in size
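AlphaScreen displacement: compounds (up to 110uM) incubated 30 min at room temperature with a preformed 50 nM BAZ2B/50 nM biotinylated H3K14Ac peptide complex in PBS pH 7.4 with Tween-20. Donor and acceptor beads at 10 ug/mL final added, 20 min light-protected before reading.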
JMJD2A Tudor: JMJD2A Tudor domain (human) inhibition. 4.4% of 390,000 active. AlphaScreen JMJD2A-Tudor / H3K4me3 peptide binding. AID 504339. O75164. Potency, µM (top dose mostly 114 µM), for the others: at the highest dose activity change, negative = inhibition, most hits filed as inhibitors; further: on the % scale 0 is the no-effect control and ±100 the full control effect; nearly all actives have a fitted effect of over 50% in size
Sfp inh: blocks B. subtilis Sfp PPTase activity; Q9F4F7; Biochemical Sfp PPTase activity, qHTS; Potency, µM, for the others: largest response in the series, negative = inhibition, most hits filed as inhibitors; 3.5% of 310,000 active; AID 1490;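 further: the enzyme is Sfp with the accession as filed and its product quenches rhodamine fluorescence; 0% = enzyme reaction without inhibitor and -100% = no enzyme wells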
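Compounds were incubated with enzyme (final 15 nM) for 15 min at room temperature before substrate addition started the reaction. Fluorescence at 525 nm excitation, 598 nm emission was recorded immediately and after 30 minutes.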
HP1b binding inh: inhibitors of HP1-beta chromodomain binding to methylated histone tails. P83916. AlphaScreen HP1-beta / biotin-H3K9me3 peptide binding. Potency, µM (highest dose often 114 µM), for the others: at the top dose activity change, negative = inhibition, most hits filed as inhibitors. AID 540317. 0.56% of 390,000 active; further: nearly all actives have a fitted effect of over 70% in size
Target sequence (P83916 whole entry, looked up): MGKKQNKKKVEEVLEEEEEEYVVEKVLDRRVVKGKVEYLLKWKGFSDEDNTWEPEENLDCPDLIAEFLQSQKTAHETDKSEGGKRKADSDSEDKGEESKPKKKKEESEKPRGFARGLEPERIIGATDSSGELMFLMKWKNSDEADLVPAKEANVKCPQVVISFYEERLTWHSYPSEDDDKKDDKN
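Compound inhibition of the preformed complex between 50 nM HP1-beta and 50 nM biotinylated H3K9me3 peptide was read by AlphaScreen. Buffer was PBS pH 7.4 with 0.01% Tween-20. Incubations ran 30 min at room temperature, with 10 ug/mL donor/acceptor beads.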
PLK1 PBD block: PLK1 (human) polo-box domain binding inhibition | AID 720504 | 2.8% of 360,000 active | Potency, µM, inactives show max response, negative = inhibition, actives largely listed as inhibitors | Plk1 PBD binding of FITC phosphopeptide, fluorescence polarization | P53350; further: series mostly up to about 57 µM; on the % scale 0 is the no-effect control and ±100 the full control effect; nearly all actives have a fitted effect of over 65% in size
G9a block: blocks human histone lysine methyltransferase G9a | Q96KQ7 | G9a H3K9 monomethylation, AlphaScreen, 2 h | Potency, µM (series often up to 102 µM), for inactives: at the top dose activity, negative = inhibition, most hits filed as inhibitors | 8.8% of 350,000 active; further: on the % scale 0 is the no-effect control and ±100 the full control effect; nearly all actives have a fitted effect of over 75% in size
Target sequence (Q96KQ7 913-1193 limits assumed): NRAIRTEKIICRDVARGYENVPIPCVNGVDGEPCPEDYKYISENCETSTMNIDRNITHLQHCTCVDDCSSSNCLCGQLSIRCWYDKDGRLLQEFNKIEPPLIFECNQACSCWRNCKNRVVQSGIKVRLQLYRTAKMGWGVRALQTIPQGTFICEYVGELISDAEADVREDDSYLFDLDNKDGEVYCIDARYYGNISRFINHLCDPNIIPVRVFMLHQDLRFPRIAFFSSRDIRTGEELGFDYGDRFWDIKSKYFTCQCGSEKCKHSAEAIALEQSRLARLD
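AlphaScreen detection with an anti-monomethyl H3K9 antibody quantified product after a 2 h room-temperature reaction containing 500 nM biotinylated H3K9 peptide, 20 µM SAM and 20 nM enzyme, which had been preincubated 15 min with compound.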
* = called active by the depositor; [ ] = dose if it differs, or a comment. Most compounds without a hit are left out; they make up all but 12% or so of the library. The call rests on the fitted dose curve; in most records, active means well fitted curve in the direction sought with a large enough effect; inconclusive means small, poorly fitted or top-dose-only effect, or another doubt; inactive means no such curve, though single readings can be large; an effect the other way counts as inactive or inconclusive. Potency means the concentration at half of the fitted maximal effect.

For c1ccc(OCc2nn3c(Cn4nnc5ccccc54)nnc3s2)cc1 the results were BAZ2B inh -7.7%, JMJD2A Tudor inconclusive, Sfp inh 12.6µM*, HP1b binding inh inconclusive, PLK1 PBD block 11.9µM* and G9a block 2.82µM*.
Cc1cc(C(C)(C)C)nc2[nH]n(-c3ccccc3)c(=O)c12 was read as BAZ2B inh -9.8%, JMJD2A Tudor -24.6%, Sfp inh 6.1%, HP1b binding inh 17.3%, PLK1 PBD block -6.3% and G9a block -1.1%.
For O=C(N/N=C/c1cc(Br)c(O)c(Br)c1O)c1ccc2c(c1)OCCO2 the results were BAZ2B inh 44.7µM*, JMJD2A Tudor 39.8µM*, Sfp inh inconclusive, HP1b binding inh -2.9%, PLK1 PBD block -5.3% and G9a block inconclusive.
For CCOC(=O)C1CCN(Cc2cccc(Oc3ccc(Cl)cc3)c2)CC1 the results were BAZ2B inh inconclusive, JMJD2A Tudor 28.2µM*, Sfp inh -26.2%, HP1b binding inh -30.0%, PLK1 PBD block 6.8% and G9a block inconclusive.
`Cc1ccc(-c2cc(NC(=O)CCl)n(-c3ccccc3)n2)cc1` gave BAZ2B inh -17.8%, JMJD2A Tudor 79.4µM*, Sfp inh 13.1%, HP1b binding inh -2.7%, PLK1 PBD block 26.7µM* and G9a block -45.9%.
`CC(=O)NC(C)(c1ccccc1)c1nc(-c2ccc(S(C)(=O)=O)cc2)cs1` (stereo not given) gave PLK1 PBD block -5.7%.
Screening C(=Nc1ccc(N2CCOCC2)cc1)c1c[nH]c2ccccc12 returned BAZ2B inh inconclusive, JMJD2A Tudor -16.0%, Sfp inh -1.4%, HP1b binding inh 7.5%, PLK1 PBD block 2.7% and G9a block inconclusive.
Screening CC(C)NC(=O)c1ccc2c(=O)n(CC3CCCO3)c(=S)[nH]c2c1 (stereo not given) returned BAZ2B inh 9.2%, JMJD2A Tudor inconclusive, Sfp inh -17.5%, HP1b binding inh 27.2%, PLK1 PBD block -28.6% and G9a block 124.3%[59 µM].
`CC1(C)C[C@](C)(C(=O)c2ccccc2)C=C1c1ccccc1` gave Sfp inh -16.7%.
Screening COC(=O)CN(C(=S)Nc1ccc(F)cc1)C1CC(=O)N(c2ccc(OC)cc2)C1=O (stereo not given) returned BAZ2B inh 4.0%, JMJD2A Tudor -25.6%, Sfp inh 30.8%, HP1b binding inh 1.3%, PLK1 PBD block -16.5% and G9a block 39.8µM*.
CC(c1ccccc1)N1C(=O)c2cccnc2C1=O (stereo not given) was read as BAZ2B inh inconclusive, JMJD2A Tudor -6.8%, Sfp inh 2.9%, HP1b binding inh 31.6%, PLK1 PBD block 5.1% and G9a block 3.9%.
For COc1cc(NC(=O)C(NC(=O)C2CCC(C)CC2)C(C)C)cc(OC)c1OC (stereo not given) the results were BAZ2B inh -2.5%, JMJD2A Tudor -3.8%, HP1b binding inh 44.6% and G9a block 7.5%[59 µM].
CCN1C(=O)[C@@H]2[C@@H](c3ccc(-c4ccc(C(C)=O)cc4)cc3)N3CCCC[C@@]3(C(=O)OC)[C@@H]2C1=O was read as BAZ2B inh -28.5%, JMJD2A Tudor -24.5%, HP1b binding inh 33.6%, PLK1 PBD block 5.7% and G9a block 16.7%[2.33 µM].
`O=S1(=O)C2CC3OC2(CC3c2ccc(F)cc2)CN1Cc1ccc(Cl)cc1` (stereo not given) gave JMJD2A Tudor 8.3%, Sfp inh 16.9% and HP1b binding inh 16.2%.
CCCCN1C(=O)C(=O)N(CC(=O)N2N=C3/C(=C/c4ccco4)CCCC3C2c2ccco2)C1=O (stereo not given) was read as BAZ2B inh -33.0%, JMJD2A Tudor inconclusive, Sfp inh 44.7µM*, HP1b binding inh -27.6%, PLK1 PBD block -23.4% and G9a block inconclusive.
Screening CN(Cc1ccon1)C(=O)CC1C(=O)NCCN1CC(C)(C)C (stereo not given) returned BAZ2B inh -6.1%, JMJD2A Tudor -9.8%[11.4 µM], Sfp inh 11.9%, HP1b binding inh 44.2%, PLK1 PBD block -11.8% and G9a block 44.7µM*.
`CCc1ccc(C(c2ccccc2)c2c(C)[nH]c3ccccc23)s1` (stereo not given) gave BAZ2B inh -16.0%, JMJD2A Tudor -19.4%, HP1b binding inh 22.0% and G9a block -28.3%[59 µM].
Cc1ccc(O)c(CNc2cccc3cccnc23)c1 was read as BAZ2B inh 31.6µM*, JMJD2A Tudor inconclusive, Sfp inh inconclusive, HP1b binding inh inconclusive and PLK1 PBD block -2.4%.
For COc1ccc(Nc2nc(Nc3ccc(OC)cc3OC)nc(N3CCOCC3)n2)c(OC)c1 the results were BAZ2B inh 7.94µM*, JMJD2A Tudor inconclusive, HP1b binding inh 6.5% and G9a block inconclusive.
Screening O=C(NCc1nc2cccnc2n1Cc1ccc(F)cc1)c1ccccc1C(F)(F)F returned BAZ2B inh 2.2%, JMJD2A Tudor 4.2%, HP1b binding inh 35.1%[57 µM] and G9a block 25.1%[59 µM].
Screening CCCC(=O)NC(c1ccc(OC)cc1)c1ccc2cccnc2c1O (stereo not given) returned BAZ2B inh 20µM*, JMJD2A Tudor 79.4µM*, Sfp inh 1.4%, HP1b binding inh 8.4% and PLK1 PBD block -10.1%.
For Cc1[nH]c(=O)[nH]c1C(=O)CCCCC(=O)O the results were BAZ2B inh 0.891µM*, JMJD2A Tudor 0.891µM*, Sfp inh 14.2%, HP1b binding inh -96.5%, PLK1 PBD block -4.1% and G9a block 1.58µM*.
COc1ccc(OC)c(C2C(C(=O)c3cccs3)=C(O)C(=O)N2CCN2CCOCC2)c1 (stereo not given) was read as BAZ2B inh 20.0%, JMJD2A Tudor -0.4%, Sfp inh inconclusive, HP1b binding inh 25.3%, PLK1 PBD block -10.5% and G9a block 44.7µM*.
Screening COc1cccc(-c2nc(SCC(=O)Nc3nc(-c4ccccc4)c(C)s3)[nH]c(=O)c2C#N)c1 returned BAZ2B inh inconclusive, JMJD2A Tudor -31.3%, Sfp inh 12.4%, HP1b binding inh 7.7%, PLK1 PBD block 21.2µM* and G9a block inconclusive.
For C=Cn1cc(CNC[C@H]2O[C@@H](n3ccc(N)nc3=O)[C@H](O)[C@@H]2O)c(C)n1 the results were PLK1 PBD block -6.2%.
